# According to the supplement of paper PMC6992640:
# Experiments:
# [1] = system: HCI01 (cells of a triple-negative basal-like breast cancer xenograft); assay: cell viability of combination (% of vehicle); higher = less cytotoxic; settings: 1 µM; 72 h; partner dose: 10 nM
# Method: (§1)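 PDX cells were treated for 72 h with each drug at 1 µM plus afatinib (10 nM; 1 µM for WHIM30). Luciferase viability is expressed as percent of vehicle.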
# [2] = system: WHIM2 (cells of a triple-negative basal-like breast cancer xenograft); assay: as above; settings: 1 µM; 72 h; partner dose: 10 nM
# Method: as §1
structure (smiles),measurement,setting,value
COCCOC(=O)C1=C(C)NC(C)=C(C(=O)OCC=Cc2ccccc2)C1c1cccc([N+](=O)[O-])c1 (stereo not given) [Cilnidipine] + CN(C)C/C=C/C(=O)Nc1cc2c(Nc3ccc(F)c(Cl)c3)ncnc2cc1O[C@H]1CCOC1 [Afatinib],cell viability of combination,[1],48.9
same,cell viability of combination,[2],40.4
CC(C)C(=O)OCC(=O)[C@@]12O[C@H](C3CCCCC3)O[C@@H]1C[C@H]1[C@@H]3CCC4=CC(=O)C=C[C@]4(C)[C@H]3[C@@H](O)C[C@@]12C [Ciclesonide] + CN(C)C/C=C/C(=O)Nc1cc2c(Nc3ccc(F)c(Cl)c3)ncnc2cc1O[C@H]1CCOC1 [Afatinib],cell viability of combination,[1],67.5
same,cell viability of combination,[2],41.3
CCCCc1oc2ccc(NS(C)(=O)=O)cc2c1C(=O)c1ccc(OCCCN(CCCC)CCCC)cc1.Cl [Dronedarone HCl] + CN(C)C/C=C/C(=O)Nc1cc2c(Nc3ccc(F)c(Cl)c3)ncnc2cc1O[C@H]1CCOC1 [Afatinib],cell viability of combination,[1],54.4
same,cell viability of combination,[2],52.5
CN1CCN(c2ccc(C(=O)/N=c3\[nH][nH]c4ccc(Cc5cc(F)cc(F)c5)cc34)c(NC3CCOCC3)c2)CC1 [Entrectinib] + CN(C)C/C=C/C(=O)Nc1cc2c(Nc3ccc(F)c(Cl)c3)ncnc2cc1O[C@H]1CCOC1 [Afatinib],cell viability of combination,[1],57.5
same,cell viability of combination,[2],38.5
COC(=O)NC(C(=O)N1CCCC1c1ncc(-c2ccc(-c3ccc(-c4cnc(C5CCCN5C(=O)C(NC(=O)OC)C(C)C)[nH]4)cc3)cc2)[nH]1)C(C)C (stereo not given) + CN(C)C/C=C/C(=O)Nc1cc2c(Nc3ccc(F)c(Cl)c3)ncnc2cc1O[C@H]1CCOC1 [Afatinib],cell viability of combination,[1],48.3
same,cell viability of combination,[2],46.3
COC(=O)NC(C(=O)NC(Cc1ccccc1)C(O)CN(Cc1ccc(-c2ccccn2)cc1)NC(=O)C(NC(=O)OC)C(C)(C)C)C(C)(C)C (stereo not given) [Atazanavir] + CN(C)C/C=C/C(=O)Nc1cc2c(Nc3ccc(F)c(Cl)c3)ncnc2cc1O[C@H]1CCOC1 [Afatinib],cell viability of combination,[1],48.8
same,cell viability of combination,[2],54
CC(C)CC(NC(=O)CNC(=O)c1cc(Cl)ccc1Cl)B(O)O (stereo not given) + CN(C)C/C=C/C(=O)Nc1cc2c(Nc3ccc(F)c(Cl)c3)ncnc2cc1O[C@H]1CCOC1 [Afatinib],cell viability of combination,[1],37
same,cell viability of combination,[2],94.3
CCCCCCCCOc1ccccc1C(=O)Nc1ccc(C(=O)OCC[N+](C)(CC)CC)cc1.[Br-] [Otilonium Bromide] + CN(C)C/C=C/C(=O)Nc1cc2c(Nc3ccc(F)c(Cl)c3)ncnc2cc1O[C@H]1CCOC1 [Afatinib],cell viability of combination,[1],52.9
same,cell viability of combination,[2],53.9
Clc1ccc(C(Cn2ccnc2)OCc2c(Cl)cccc2Cl)c(Cl)c1.O=[N+]([O-])O (stereo not given) [Isoconazole nitrate] + CN(C)C/C=C/C(=O)Nc1cc2c(Nc3ccc(F)c(Cl)c3)ncnc2cc1O[C@H]1CCOC1 [Afatinib],cell viability of combination,[1],63.8
same,cell viability of combination,[2],52.1
CC(C)N=c1cc2n(-c3ccc(Cl)cc3)c3ccccc3nc-2cc1Nc1ccc(Cl)cc1 [Clofazimine] + CN(C)C/C=C/C(=O)Nc1cc2c(Nc3ccc(F)c(Cl)c3)ncnc2cc1O[C@H]1CCOC1 [Afatinib],cell viability of combination,[1],45.8
same,cell viability of combination,[2],38.9
Cl.Cl.O=C1c2c(O)ccc(O)c2C(=O)c2c(NCCNCCO)ccc(NCCNCCO)c21 [Mitoxantrone HCl] + CN(C)C/C=C/C(=O)Nc1cc2c(Nc3ccc(F)c(Cl)c3)ncnc2cc1O[C@H]1CCOC1 [Afatinib],cell viability of combination,[1],61.6
same,cell viability of combination,[2],13.5
CCN(CC)CCCC(C)Nc1ccnc2cc(Cl)ccc12.O=P(O)(O)O.O=P(O)(O)O (stereo not given) [Chloroquine diphosphate] + CN(C)C/C=C/C(=O)Nc1cc2c(Nc3ccc(F)c(Cl)c3)ncnc2cc1O[C@H]1CCOC1 [Afatinib],cell viability of combination,[1],44.6
same,cell viability of combination,[2],34.5
CO[C@@]12[C@H](COC(N)=O)C3=C(C(=O)C(C)=C(N)C3=O)N1C[C@@H]1N[C@@H]12 [Mitomycin C] + CN(C)C/C=C/C(=O)Nc1cc2c(Nc3ccc(F)c(Cl)c3)ncnc2cc1O[C@H]1CCOC1 [Afatinib],cell viability of combination,[1],36
same,cell viability of combination,[2],35.1
CC(C)(C)c1ccc(C(O)CCCN2CCC(C(O)(c3ccccc3)c3ccccc3)CC2)cc1 (stereo not given) [Terfenadine] + CN(C)C/C=C/C(=O)Nc1cc2c(Nc3ccc(F)c(Cl)c3)ncnc2cc1O[C@H]1CCOC1 [Afatinib],cell viability of combination,[1],52.8
same,cell viability of combination,[2],51.1
COc1ccc2c(O[C@H]3CC4C(=O)N(C)CCCC/C=C\[C@H]5C[C@@]5(C(=O)NS(=O)(=O)C5CC5)NC(=O)[C@@H]4C3)cc(-c3nc(C(C)C)cs3)nc2c1C (stereo not given in full) [Simeprevir] + CN(C)C/C=C/C(=O)Nc1cc2c(Nc3ccc(F)c(Cl)c3)ncnc2cc1O[C@H]1CCOC1 [Afatinib],cell viability of combination,[1],53.9
same,cell viability of combination,[2],46.8
COC(=O)C1=C(C)NC(C)=C(C(=O)OCCN(C)Cc2ccccc2)C1c1cccc([N+](=O)[O-])c1.Cl (stereo not given) [Nicardipine HCl] + CN(C)C/C=C/C(=O)Nc1cc2c(Nc3ccc(F)c(Cl)c3)ncnc2cc1O[C@H]1CCOC1 [Afatinib],cell viability of combination,[1],58.7
same,cell viability of combination,[2],48
CC(C)CC(NC(=O)C(NC(=O)c1cccc(-c2ccccc2)n1)C(C)O)B(O)O (stereo not given) + CN(C)C/C=C/C(=O)Nc1cc2c(Nc3ccc(F)c(Cl)c3)ncnc2cc1O[C@H]1CCOC1 [Afatinib],cell viability of combination,[1],34.1
same,cell viability of combination,[2],97
Cl.OC(CNCC(O)C1CCc2cc(F)ccc2O1)C1CCc2cc(F)ccc2O1 (stereo not given) [Nebivolol] + CN(C)C/C=C/C(=O)Nc1cc2c(Nc3ccc(F)c(Cl)c3)ncnc2cc1O[C@H]1CCOC1 [Afatinib],cell viability of combination,[1],47.1
same,cell viability of combination,[2],44.7
Nc1ncn(C2OC(CO)C(O)C2O)c(=O)n1 (stereo not given) [5-Azacytidine] + CN(C)C/C=C/C(=O)Nc1cc2c(Nc3ccc(F)c(Cl)c3)ncnc2cc1O[C@H]1CCOC1 [Afatinib],cell viability of combination,[1],53.5
same,cell viability of combination,[2],48.9
COc1ccc(C[C@H](N)C(=O)N[C@@H]2[C@H](O)[C@H](n3cnc4c(N(C)C)ncnc43)O[C@@H]2CO)cc1.Cl.Cl [Puromycin dihydrochloride] + CN(C)C/C=C/C(=O)Nc1cc2c(Nc3ccc(F)c(Cl)c3)ncnc2cc1O[C@H]1CCOC1 [Afatinib],cell viability of combination,[1],69.5
same,cell viability of combination,[2],82.6
CN1CCC(COc2cnc(-c3cccc(Cn4nc(-c5cccc(C#N)c5)ccc4=O)c3)nc2)CC1 + CN(C)C/C=C/C(=O)Nc1cc2c(Nc3ccc(F)c(Cl)c3)ncnc2cc1O[C@H]1CCOC1 [Afatinib],cell viability of combination,[1],39.9
same,cell viability of combination,[2],51
O=C1C=CC=CC1=C1NC(=C2C=CC=CC2=O)N(c2ccc(C(=O)O)cc2)N1 [Deferasirox] + CN(C)C/C=C/C(=O)Nc1cc2c(Nc3ccc(F)c(Cl)c3)ncnc2cc1O[C@H]1CCOC1 [Afatinib],cell viability of combination,[1],43.2
same,cell viability of combination,[2],42.2
CN(C)CC=CC(=O)Nc1cc2c(Nc3ccc(F)c(Cl)c3)ncnc2cc1OC1CCOC1.O=C(O)C=CC(=O)O.O=C(O)C=CC(=O)O (stereo not given) [Afatinib dimaleate] + CN(C)C/C=C/C(=O)Nc1cc2c(Nc3ccc(F)c(Cl)c3)ncnc2cc1O[C@H]1CCOC1 [Afatinib],cell viability of combination,[1],50.8
same,cell viability of combination,[2],35.4
O=C(NN=Cc1ccc([N+](=O)[O-])o1)c1ccc(O)cc1 [Nifuroxazide] + CN(C)C/C=C/C(=O)Nc1cc2c(Nc3ccc(F)c(Cl)c3)ncnc2cc1O[C@H]1CCOC1 [Afatinib],cell viability of combination,[1],50.8
same,cell viability of combination,[2],48.8
COc1ccc(CN2CCN(C(c3ccc(F)cc3)c3ccc(F)cc3)CC2)c(OC)c1OC.Cl.Cl [Lomerizine HCl] + CN(C)C/C=C/C(=O)Nc1cc2c(Nc3ccc(F)c(Cl)c3)ncnc2cc1O[C@H]1CCOC1 [Afatinib],cell viability of combination,[1],57.7
same,cell viability of combination,[2],50.9
CN(C)CCOc1ccc(C(=C(CCCl)c2ccccc2)c2ccccc2)cc1.O=C(O)CC(O)(CC(=O)O)C(=O)O [Toremifene Citrate] + CN(C)C/C=C/C(=O)Nc1cc2c(Nc3ccc(F)c(Cl)c3)ncnc2cc1O[C@H]1CCOC1 [Afatinib],cell viability of combination,[1],70.8
same,cell viability of combination,[2],55.7
Cc1c(-c2ccc(O)cc2)n(Cc2ccc(OCCN3CCCCCC3)cc2)c2ccc(O)cc12.Cl [Bazedoxifene HCl] + CN(C)C/C=C/C(=O)Nc1cc2c(Nc3ccc(F)c(Cl)c3)ncnc2cc1O[C@H]1CCOC1 [Afatinib],cell viability of combination,[1],64.6
same,cell viability of combination,[2],49.7
CC(C)(C)Cn1c(N)nc2ccc(-c3[nH]c(C(C)(C)C)nc3-c3ccc(F)cc3)nc21.CS(=O)(=O)O.CS(=O)(=O)O + CN(C)C/C=C/C(=O)Nc1cc2c(Nc3ccc(F)c(Cl)c3)ncnc2cc1O[C@H]1CCOC1 [Afatinib],cell viability of combination,[1],35.9
same,cell viability of combination,[2],35.4
CC(C)C1=CC(=C2NNC(=O)N2c2ccc3c(ccn3C)c2)C(=O)C=C1O [Ganetespib (STA-9090)] + CN(C)C/C=C/C(=O)Nc1cc2c(Nc3ccc(F)c(Cl)c3)ncnc2cc1O[C@H]1CCOC1 [Afatinib],cell viability of combination,[1],49.1
same,cell viability of combination,[2],29.1
CC(C)Nc1cc(-c2c[nH]c(C(=O)NC(CO)c3cccc(Cl)c3)c2)c(Cl)cn1 (stereo not given) + CN(C)C/C=C/C(=O)Nc1cc2c(Nc3ccc(F)c(Cl)c3)ncnc2cc1O[C@H]1CCOC1 [Afatinib],cell viability of combination,[1],50.7
same,cell viability of combination,[2],30.3
